The values that follow come from PubChem BioAssay.

Assay [1] in a line: AGP1-GFP expression modulators, hit retest, confirmation, cell-based, flow cytometry, S. cerevisiae, cherry picks (AID 2273;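 active = GFP response above 150% of the DMSO level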;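 also: median GFP channel fluorescence over the whole cell population gate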). The note with it: S. cerevisiae AGP1-GFP strain, 3 h, at 10 µM.
The target in assay [2] is Integrin beta-1 (Homo sapiens) + Integrin alpha-4 (Homo sapiens) (UniProt P13612+P05556). Briefly: inhibition of HUTS-21 binding to VLA-4, pilot screen, VLA-4 allosteric modulator project, U937 cells, HUTS-21 mAb, flow cytometry, validation set (AID 2674;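 active = inhibition above 50%, about 3 SD of the validation set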;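 also: antibody binding induced by the VLA-4 ligand LDV present at three times its Kd; 0% = LDV ligand with antibody and no compound and 100% = antibody without LDV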). The note with it: HUTS-21 LIBS mAb binding, at 6.7 µM, active compounds read high, binding induced by LDV ligand.
Assay [3] is described as follows: superoxide lowering in aged yeast cells, pilot screen, validation compound set (AID 2706;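 active = superoxide response below 65% of plate, a cut near 3 SD across the whole screen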;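 also: yeast exposed to compound for one week at 30 degrees C before staining; 100% = mean of all compound wells on the same plate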). Particulars: S. cerevisiae aging, superoxide DHE fluorescence; at 10 µM; active compounds read low.
For assay [4], the target named is Beta-adrenergic receptor kinase 1 (Homo sapiens) (UniProt P25098). The assay can be described thus: GRK2 binders displacing RNA aptamer, biochemical, validation, human GRK2, bead flow cytometry (AID 488806;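 active = aptamer binding inhibition above 30%, about 3 SD of noise from non-fluorescent compounds; inactive = inhibition at or below 30%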). Particulars: bead-bound GRK2, FAM-aptamer displacement, at 10 µM, active compounds read high.
Assay [5] concerns the target Beta-2 adrenergic receptor (Homo sapiens) (UniProt P07550). Briefly: beta2AR agonists driving receptor internalization, pilot screen, cell-based, FAP fluorogen, flow cytometry, validation set (AID 504459;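 active = percent response above 42, roughly 3 SD of non-fluorescent test compounds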;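 also: agonist-driven loss of surface beta2AR via internalization measured by FAP dye flow cytometry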). Particulars: Am2.2-beta2AR cells, FAP surface receptor flow cytometry; at 10 µM; active compounds read high.
In assay [6] the target is AP-2 complex subunit beta (Homo sapiens) (UniProt P63010). The assay can be described thus: inhibitors of arrestin peptide binding to AP2, pilot screen, biochemical, validation set, GST-AP2 beads, flow cytometry (AID 504541;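 active = inhibition above 54%, about 3 SD of non-fluorescent compounds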;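 also: AP2 carries R879A mutation and is captured from E. coli lysate; bead-bound FITC arrestin peptide fluorescence measuring arrestin peptide binding to AP2; 0% = DMSO wells and 100% = excess unlabeled arrestin peptide control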). Particulars: FITC arrestin peptide, at 10 µM, active compounds read high, AP2 beta2 appendage fragment, R879A mutant.
A short description of assay [7]: yeast V-ATPase proton transport modulators, S. cerevisiae, pHLuorin, HTS validation (AID 504600; in the data active = response above about 15%;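 also: plate controls were DMSO for no effect and reference compound for full effect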). The note with it: S. cerevisiae pHLuorin cytosolic pH, at 10 µM, active compounds read high.
The test system of assay [8] is anti-desmoglein-3 scFv antibody binding to human DSG3. Briefly: inhibitors of anti-DSG3 scFv binding to DSG3, pilot screen, biochemical, validation compound set, bead-based, flow cytometry (AID 588368;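 active = binding below the plate cutoff, the plate median minus 3 SD, with a reading above zero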;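 also: signal is the median channel fluorescence of bead-bound GFP antibody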). Particulars: Protein G beads, DSG3-Fc, scFv-GFP binding, at 10 µM, active compounds read low.
Assay [9] is described as follows: inhibitors of fungal efflux pumps CDR1, CDR2, MDR1, pilot screen, validation compound set, multiplex, phenotypic (AID 588506;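 active = efflux inhibition above 0.42, the validation set average plus 4 SD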;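 also: Nile Red retained in cells so higher fluorescence means more efflux inhibition; 0 = negative control wells and 1 = enniatin B 25 µM full block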). Particulars: S. cerevisiae pump-expressing triplex, Nile Red efflux flow cytometry; at 10 µM; active compounds read high; the pumps come from Candida albicans.
In assay [10] the target is ATP-binding cassette sub-family B member 6 (Homo sapiens) (UniProt Q9NP58). Briefly: ABCB6 transporter inhibitors, pilot screen, K562-ABCB6 cells, flow cytometry, validation set (AID 588550;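 active = inhibition above the screen-wide mean plus 3 SD, about 51%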;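 also: 0% = DMSO wells and 100% = benzethonium chloride 70 µM positive control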). The note with it: K562-ABCB6 porphyrin accumulation, 1 h, at 10 µM, active compounds read high.
Assay [11] can be described thus: promoters of myeloid differentiation in arrested cells, primary screen, cell-based, GFP/MAC1 double positive, flow cytometry, validation set (AID 588685).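 Also: compound exposure lasts four days before antibody staining and flow analysis; 0% = DMSO wells and 100% = 5 µM fulvestrant positive control.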 Particulars: ER-HoxA9 marrow cells, active compounds read high, normalized: vehicle 0, fulvestrant 100.

SMILES strings stand for the structures. Unmarked numbers belong to inactive results. Activity calls are given as the source filed them.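 The calls were made as follows, unless noted: active = differentiation response of at least 50%, scaled between solvent and reference control, from cells with both markers; inactive = the rest.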

ATP-binding cassette sub-family B member 6 (Homo sapiens), sequence (Q9NP58 whole entry, looked up): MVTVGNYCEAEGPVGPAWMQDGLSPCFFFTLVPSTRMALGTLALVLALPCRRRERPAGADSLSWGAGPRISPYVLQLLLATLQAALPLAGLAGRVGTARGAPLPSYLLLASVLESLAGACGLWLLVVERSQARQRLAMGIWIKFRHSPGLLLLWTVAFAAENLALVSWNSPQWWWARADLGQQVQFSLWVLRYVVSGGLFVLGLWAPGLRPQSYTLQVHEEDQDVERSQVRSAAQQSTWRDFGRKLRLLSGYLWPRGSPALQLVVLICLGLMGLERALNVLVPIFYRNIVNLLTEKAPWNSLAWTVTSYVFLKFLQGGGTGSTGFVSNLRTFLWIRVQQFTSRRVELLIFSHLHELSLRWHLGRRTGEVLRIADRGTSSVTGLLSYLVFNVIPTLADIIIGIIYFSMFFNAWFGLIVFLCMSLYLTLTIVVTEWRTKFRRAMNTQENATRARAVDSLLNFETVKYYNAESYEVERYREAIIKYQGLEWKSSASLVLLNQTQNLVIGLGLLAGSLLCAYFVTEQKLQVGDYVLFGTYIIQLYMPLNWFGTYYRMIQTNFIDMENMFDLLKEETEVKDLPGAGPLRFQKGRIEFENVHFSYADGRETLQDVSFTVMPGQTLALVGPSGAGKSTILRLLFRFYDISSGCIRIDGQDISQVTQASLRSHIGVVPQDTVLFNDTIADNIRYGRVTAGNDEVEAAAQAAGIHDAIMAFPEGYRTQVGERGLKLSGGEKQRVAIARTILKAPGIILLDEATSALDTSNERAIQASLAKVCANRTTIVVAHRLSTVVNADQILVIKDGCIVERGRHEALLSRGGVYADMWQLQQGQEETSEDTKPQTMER
Beta-adrenergic receptor kinase 1 (Homo sapiens), sequence (P25098 whole entry, looked up): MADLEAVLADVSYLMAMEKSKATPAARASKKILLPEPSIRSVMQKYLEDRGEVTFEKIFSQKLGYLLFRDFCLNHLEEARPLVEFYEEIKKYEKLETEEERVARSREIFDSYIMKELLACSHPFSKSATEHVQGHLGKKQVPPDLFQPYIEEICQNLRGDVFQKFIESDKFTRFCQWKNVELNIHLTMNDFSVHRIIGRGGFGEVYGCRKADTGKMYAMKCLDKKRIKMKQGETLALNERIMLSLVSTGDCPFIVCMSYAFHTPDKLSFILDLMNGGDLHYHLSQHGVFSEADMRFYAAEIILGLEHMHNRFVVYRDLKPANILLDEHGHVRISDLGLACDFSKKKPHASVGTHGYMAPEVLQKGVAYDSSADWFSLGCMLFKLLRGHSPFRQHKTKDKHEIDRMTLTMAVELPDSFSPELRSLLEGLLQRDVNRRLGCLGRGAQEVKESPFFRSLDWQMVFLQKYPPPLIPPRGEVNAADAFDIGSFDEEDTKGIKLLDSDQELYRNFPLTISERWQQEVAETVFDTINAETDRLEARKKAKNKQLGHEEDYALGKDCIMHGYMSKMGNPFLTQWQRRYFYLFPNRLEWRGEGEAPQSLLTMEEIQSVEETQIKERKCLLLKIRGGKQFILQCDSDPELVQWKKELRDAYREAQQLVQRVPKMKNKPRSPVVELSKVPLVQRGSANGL
AP-2 complex subunit beta (Homo sapiens), sequence (P63010 whole entry, looked up, the tested form may be a part, one chain of several): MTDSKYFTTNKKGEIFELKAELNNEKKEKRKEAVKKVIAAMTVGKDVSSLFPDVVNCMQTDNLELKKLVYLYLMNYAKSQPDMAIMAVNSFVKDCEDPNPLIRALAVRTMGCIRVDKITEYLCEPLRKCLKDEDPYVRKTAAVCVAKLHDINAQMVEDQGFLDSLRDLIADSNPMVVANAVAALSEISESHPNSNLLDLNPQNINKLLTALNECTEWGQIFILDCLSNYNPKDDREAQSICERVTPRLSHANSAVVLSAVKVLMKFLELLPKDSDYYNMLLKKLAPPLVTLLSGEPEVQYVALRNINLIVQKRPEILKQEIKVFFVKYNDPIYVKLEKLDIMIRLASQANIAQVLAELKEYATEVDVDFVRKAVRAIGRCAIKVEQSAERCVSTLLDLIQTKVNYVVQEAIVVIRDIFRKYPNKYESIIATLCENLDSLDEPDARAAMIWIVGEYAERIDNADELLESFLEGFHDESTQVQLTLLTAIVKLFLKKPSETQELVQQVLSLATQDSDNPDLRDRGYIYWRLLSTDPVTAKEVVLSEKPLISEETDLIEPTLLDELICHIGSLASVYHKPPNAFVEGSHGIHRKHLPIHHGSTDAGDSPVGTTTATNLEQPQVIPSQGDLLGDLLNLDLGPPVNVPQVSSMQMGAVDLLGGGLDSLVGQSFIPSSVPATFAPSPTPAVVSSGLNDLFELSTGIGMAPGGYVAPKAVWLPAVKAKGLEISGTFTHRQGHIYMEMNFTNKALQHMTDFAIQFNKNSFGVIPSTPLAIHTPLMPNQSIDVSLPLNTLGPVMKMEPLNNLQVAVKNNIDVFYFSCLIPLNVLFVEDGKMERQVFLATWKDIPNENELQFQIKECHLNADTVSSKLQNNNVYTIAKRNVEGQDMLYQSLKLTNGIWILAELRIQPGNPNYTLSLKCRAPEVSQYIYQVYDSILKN
Beta-2 adrenergic receptor (Homo sapiens), sequence (P07550 whole entry, looked up): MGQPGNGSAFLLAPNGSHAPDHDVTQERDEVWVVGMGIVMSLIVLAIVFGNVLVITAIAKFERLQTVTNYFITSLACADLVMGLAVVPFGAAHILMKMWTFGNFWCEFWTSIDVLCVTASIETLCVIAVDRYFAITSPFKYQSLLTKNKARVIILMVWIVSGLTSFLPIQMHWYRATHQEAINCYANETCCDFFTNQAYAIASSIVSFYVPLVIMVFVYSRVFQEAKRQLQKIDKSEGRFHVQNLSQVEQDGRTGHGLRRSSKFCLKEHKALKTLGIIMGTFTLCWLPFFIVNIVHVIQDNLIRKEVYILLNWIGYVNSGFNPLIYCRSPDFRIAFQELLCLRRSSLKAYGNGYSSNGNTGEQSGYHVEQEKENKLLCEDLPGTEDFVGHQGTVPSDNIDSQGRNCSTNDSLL
Integrin beta-1 (Homo sapiens) + Integrin alpha-4 (Homo sapiens), sequence (P05556 whole entry, looked up): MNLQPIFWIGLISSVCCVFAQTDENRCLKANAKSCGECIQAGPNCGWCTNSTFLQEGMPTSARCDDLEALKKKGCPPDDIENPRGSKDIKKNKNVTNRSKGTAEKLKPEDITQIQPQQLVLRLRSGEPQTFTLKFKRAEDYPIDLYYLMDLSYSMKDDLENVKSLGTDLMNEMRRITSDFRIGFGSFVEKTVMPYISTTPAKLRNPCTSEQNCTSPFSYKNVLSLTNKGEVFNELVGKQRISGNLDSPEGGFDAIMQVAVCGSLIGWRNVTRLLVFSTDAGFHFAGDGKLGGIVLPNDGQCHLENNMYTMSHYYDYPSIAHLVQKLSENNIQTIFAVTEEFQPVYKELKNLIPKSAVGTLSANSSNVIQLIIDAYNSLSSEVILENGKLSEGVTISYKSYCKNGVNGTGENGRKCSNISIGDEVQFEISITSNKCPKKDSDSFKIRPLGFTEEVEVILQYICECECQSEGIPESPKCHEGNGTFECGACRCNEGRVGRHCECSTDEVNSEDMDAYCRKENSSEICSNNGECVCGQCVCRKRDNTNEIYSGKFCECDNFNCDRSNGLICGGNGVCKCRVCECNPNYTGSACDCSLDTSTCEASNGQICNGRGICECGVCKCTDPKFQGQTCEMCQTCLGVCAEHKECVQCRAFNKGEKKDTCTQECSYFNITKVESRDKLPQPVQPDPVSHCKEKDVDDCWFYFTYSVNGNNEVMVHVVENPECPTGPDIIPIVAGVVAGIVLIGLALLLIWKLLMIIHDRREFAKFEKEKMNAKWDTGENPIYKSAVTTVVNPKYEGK
Integrin beta-1 (Homo sapiens) + Integrin alpha-4 (Homo sapiens), sequence (P13612 whole entry, looked up): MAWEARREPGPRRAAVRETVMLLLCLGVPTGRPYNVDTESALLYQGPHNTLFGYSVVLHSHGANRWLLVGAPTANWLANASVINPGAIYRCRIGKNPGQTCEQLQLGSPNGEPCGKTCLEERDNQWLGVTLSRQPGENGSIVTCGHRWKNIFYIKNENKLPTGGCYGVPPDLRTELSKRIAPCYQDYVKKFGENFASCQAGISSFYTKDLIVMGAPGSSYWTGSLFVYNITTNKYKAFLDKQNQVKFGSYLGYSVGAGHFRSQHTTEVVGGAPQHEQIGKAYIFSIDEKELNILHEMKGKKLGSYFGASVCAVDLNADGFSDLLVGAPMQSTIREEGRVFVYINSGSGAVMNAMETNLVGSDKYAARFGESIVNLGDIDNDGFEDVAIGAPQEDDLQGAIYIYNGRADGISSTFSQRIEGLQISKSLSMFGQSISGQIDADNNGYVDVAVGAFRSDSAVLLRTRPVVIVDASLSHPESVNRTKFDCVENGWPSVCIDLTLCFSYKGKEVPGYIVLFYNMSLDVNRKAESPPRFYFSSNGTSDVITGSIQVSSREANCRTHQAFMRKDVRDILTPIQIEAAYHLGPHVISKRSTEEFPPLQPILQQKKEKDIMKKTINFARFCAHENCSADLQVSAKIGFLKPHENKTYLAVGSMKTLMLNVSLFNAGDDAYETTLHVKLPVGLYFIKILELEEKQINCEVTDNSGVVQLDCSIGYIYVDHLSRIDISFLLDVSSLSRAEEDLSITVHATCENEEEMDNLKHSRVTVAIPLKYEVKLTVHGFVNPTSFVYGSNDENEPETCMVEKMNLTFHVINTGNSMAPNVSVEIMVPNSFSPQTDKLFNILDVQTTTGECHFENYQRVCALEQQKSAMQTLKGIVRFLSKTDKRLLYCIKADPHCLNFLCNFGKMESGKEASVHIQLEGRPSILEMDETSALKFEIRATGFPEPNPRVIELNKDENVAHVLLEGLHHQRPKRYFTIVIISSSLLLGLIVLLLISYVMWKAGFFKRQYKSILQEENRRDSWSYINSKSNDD

As to `CC(=O)Nc1ccc(S(=O)(=O)c2ccc(N)cc2)cc1`, the GFP response, % of DMSO in assay [1] is 105%. Moreover, the inhibition in [2] is 17.1%; in [6] it was -5.82%; in assay [10], 8%. The superoxide response (% of plate) in [3] was 110%. Moreover, the aptamer binding inhibition in [4] was 0%. Further, the values for the response in [5] and in assay [7] were -3.74% and -1.44%, respectively. For the same compound, the binding (% of control) in assay [8] was 101%. For the same compound, in [9], the efflux inhibition (fraction of control) is 0.05. For the same compound, the differentiation response in assay [11] is 9.01%.
On to `C1COC(NC(C2CC2)C2CC2)=N1`, for which the GFP response, % of DMSO in [1] was 105%. Further, the inhibition in assay [2] was 17.1%; in [6], 11.9%; in assay [10], 6%. Besides, in [3], the superoxide response (% of plate) is 96.6%. Further, the aptamer binding inhibition in assay [4] is 3%. In addition, the response was 3.85% in [5] and 9.25% in [7]. Besides, in [8], the binding (% of control) was 98.3%. In [9], the efflux inhibition (fraction of control) was 0.23. For the same compound, the differentiation response in assay [11] is 0.82%.
Take `O=[N+]([O-])c1cccc2cn[nH]c12`: the GFP response, % of DMSO in assay [1] is 105%. Moreover, the results for the inhibition in assay [2], in [6] and in [10] were -13.9%, 49.7% and 0%, respectively. Also, the superoxide response (% of plate) in [3] is 117%. Also, the aptamer binding inhibition in [4] was 0%. Further, the response was -10.1% in [5] and -6.22% in assay [7]. In addition, in assay [8], the binding (% of control) is 93.6%. Besides, in [9], the efflux inhibition (fraction of control) was 0.3. The differentiation response in assay [11] was 3.28%.
As to `CC(=O)CSc1ncnc2c1cnn2-c1ccccc1`, the GFP response, % of DMSO in assay [1] is 92.6%. Moreover, the results for the inhibition in [2], in assay [6] and in [10] were 10.3%, 14.5% and 7%, respectively. Moreover, the superoxide response (% of plate) in [3] was 85.6%. Further, the aptamer binding inhibition in assay [4] was 1%. Also, the response is 6.9% in assay [5] and -1.56% in assay [7]. For the same compound, the binding (% of control) in assay [8] is 105%. Also, the efflux inhibition (fraction of control) in [9] was 0.09. The differentiation response in [11] is 6.55%.
As to `COc1ccc(-c2noc(-c3ccccc3-c3ccccc3)n2)cc1`, the GFP response, % of DMSO in [1] was 101%. Also, the inhibition in [2] is -15.8%; in assay [6], 19.4%; in assay [10], 6%. The superoxide response (% of plate) in assay [3] was 94.3%. Moreover, the aptamer binding inhibition in assay [4] was 8%. Besides, the response is 3.77% in assay [5] and -3.56% in assay [7]. Besides, the binding (% of control) in [8] is 100%. In addition, the efflux inhibition (fraction of control) in [9] is 0.19. The differentiation response in assay [11] was -1.64%.
`O=C(O)Cc1ccc(-c2ccccc2)cc1`: in [1], the GFP response, % of DMSO was 100%. In addition, the inhibition was 2.3% in [2], 22.4% in assay [6] and 8% in assay [10]. The superoxide response (% of plate) in assay [3] was 118%. The aptamer binding inhibition in [4] was 3%. The response was 2.38% in assay [5] and -1.1% in [7]. Besides, the binding (% of control) in [8] is 99.5%. Also, the efflux inhibition (fraction of control) in assay [9] is -0.42. Also, in assay [11], the differentiation response is -24.8%.
Regarding `COc1ccc(-c2[nH]ncc2CN(CCO)Cc2cccs2)c(F)c1`, the GFP response, % of DMSO in assay [1] was 97.2%. The figures for the inhibition in assay [2], in [6] and in assay [10] were 5.61%, 53.1% and -5%, respectively. In addition, the superoxide response (% of plate) in assay [3] is 92.5%. Further, the aptamer binding inhibition in assay [4] is 5%. Besides, the values for the response in assay [5] and in [7] were -21% and -4.99%, respectively. In addition, the binding (% of control) in assay [8] is 99.8%. For the same compound, the efflux inhibition (fraction of control) in assay [9] is 0.08. The differentiation response in assay [11] is -0.18%.
For the compound `COc1ccc(C2=CC(=O)C=CC2=O)cc1`, the GFP response, % of DMSO in [1] is 100%. In addition, the values for the inhibition in [2], in assay [6] and in assay [10] were 4.84%, 64.5% (active) and -2%, respectively. The superoxide response (% of plate) in assay [3] is 80.4%. Moreover, the aptamer binding inhibition in assay [4] is 1%. Further, the response in assay [5] was 64.2% (active); in assay [7], 62.2% (active). Further, the binding (% of control) in assay [8] is 88.8%. In addition, the efflux inhibition (fraction of control) in assay [9] was -0.04. Further, in [11], the differentiation response was -0.06%.
Take `O=C1ON=C(c2ccc(Cl)cc2)/C1=C/c1ccc(O)cc1`: the GFP response, % of DMSO in [1] is 95.4%. Moreover, the inhibition was 14.6% in [2], -8.88% in [6] and 2% in [10]. Moreover, in assay [3], the superoxide response (% of plate) was 93.4%. The aptamer binding inhibition in assay [4] was 4%. In addition, the response was 33.5% in assay [5] and -1.63% in [7]. Also, the binding (% of control) in assay [8] is 101%. For the same compound, the efflux inhibition (fraction of control) in [9] is -0.06. Also, in [11], the differentiation response is -8.8%.
As to `Cc1ccc2[nH]c3c(c2c1)CCNC3=O`, the GFP response, % of DMSO in assay [1] was 95%. Besides, the inhibition in [2] was 7.22%; in assay [6] it was -5.6%; in [10], 7%. Further, the superoxide response (% of plate) in assay [3] is 95%. Further, the aptamer binding inhibition in assay [4] was -2%. In assay [7], the response is -10.4%. In addition, the binding (% of control) in [8] was 100%. The efflux inhibition (fraction of control) in assay [9] is -0.2. In addition, in assay [11], the differentiation response was -6.66%.
Consider `CC(NCCc1ccc(O)cc1)C(O)c1ccc(O)cc1` (stereo unspecified), for which, in assay [1], the GFP response, % of DMSO was 101%. Besides, the figures for the inhibition in assay [2], in [6] and in assay [10] were -13.9%, 5.41% and 10%, respectively. Moreover, in [3], the superoxide response (% of plate) was 96.5%. Besides, in [4], the aptamer binding inhibition is 2%. In addition, the response in assay [5] is 0.53%; in [7] it was -1.74%. Further, in assay [8], the binding (% of control) was 103%. For the same compound, in [9], the efflux inhibition (fraction of control) is -0.31. In addition, the differentiation response in assay [11] was -8.19%.
Regarding `CC(=O)[C@@]1(O)CC[C@H]2[C@@H]3CCC4=CC(=O)CC[C@]4(C)[C@H]3[C@@H](O)C[C@@]21C`, the GFP response, % of DMSO in assay [1] was 103%. For the same compound, the values for the inhibition in assay [2], in assay [6] and in assay [10] were 12.8%, -12.8% and 10%, respectively. The superoxide response (% of plate) in [3] is 89.3%. For the same compound, the aptamer binding inhibition in assay [4] is 1%. For the same compound, the response in assay [7] was 4.15%. For the same compound, in [8], the binding (% of control) was 100%. For the same compound, the efflux inhibition (fraction of control) in assay [9] was -0.2. Further, in assay [11], the differentiation response was -3.43%.
With `CNCCC(Oc1ccc(C(F)(F)F)cc1)c1ccccc1` (stereo unspecified), the GFP response, % of DMSO in assay [1] was 97.4%. The inhibition in assay [2] is 6.46%; in assay [6] it was 13.5%; in assay [10], 6%. Also, the superoxide response (% of plate) in assay [3] was 85.8%. In addition, the aptamer binding inhibition in [4] was 0%. Besides, the response in assay [5] is 16.8%; in assay [7] it was 1.16%. In addition, the binding (% of control) in assay [8] was 94.1%. Besides, the differentiation response in assay [11] was -1.64%.
Take `CC(=O)[C@H]1CC[C@H]2[C@@H]3CCC4=CC(=O)CC[C@]4(C)[C@H]3CC[C@]12C`: the GFP response, % of DMSO in [1] was 96%. For the same compound, the inhibition in assay [2] is 21.7%; in [6], -3.41%; in assay [10], 0%. For the same compound, in [3], the superoxide response (% of plate) is 136%. Moreover, in assay [4], the aptamer binding inhibition is 5%. Further, the response in assay [5] was -14.3%; in [7], 5.39%. In addition, in assay [8], the binding (% of control) is 99.6%. Moreover, the efflux inhibition (fraction of control) in assay [9] was 0.275. The differentiation response in assay [11] is -1.65%.
